Where “and” joins values, the source holds several entries; their conditions need not be identical. Identical values can stand only once. Out of some 16,000 compounds screened, about 120 (0.75%) were called active. Another 4% or so got no clear call; they are omitted. The full list was thinned out, with actives kept by preference. More than one record can exist for a structure, and the calls need not agree. A number with no mark means an inactive call. Calls come from the whole dose curve; as a rule, active = well fitted inhibition curve with a large enough effect; inconclusive = small, poorly fitted or top-dose-only effect; inactive = no such curve, though single readings can be large or run the other way.
The compounds below were run against Rap guanine nucleotide exchange factor 3 (Homo sapiens) (UniProt O95398) (assay: Validation qHTS for antagonist of cAMP-regulated guanine nucleotide exchange factor 3 (EPAC1)). Conditions: EPAC1 Rap1B-BODIPY-GDP exchange, fluorescence; series mostly up to 150 µM; activity change, negative = inhibition: at the top concentration.
Method in brief: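 EPAC1 (100 nM) mixed with 250 nM RAP1B-BODIPY-GDP and 50 uM GDP; compounds in concentration series, 5 min at room temperature. Fluorescence (ex 480/em 540 nm) read every 5 min for 30 min; normalized to ATA control and DMSO.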
Note: nearly all actives have a fitted effect of over 75% in size.
Potency is the fitted concentration of half-maximal effect.

Rap guanine nucleotide exchange factor 3 (Homo sapiens), sequence (O95398 whole entry, looked up): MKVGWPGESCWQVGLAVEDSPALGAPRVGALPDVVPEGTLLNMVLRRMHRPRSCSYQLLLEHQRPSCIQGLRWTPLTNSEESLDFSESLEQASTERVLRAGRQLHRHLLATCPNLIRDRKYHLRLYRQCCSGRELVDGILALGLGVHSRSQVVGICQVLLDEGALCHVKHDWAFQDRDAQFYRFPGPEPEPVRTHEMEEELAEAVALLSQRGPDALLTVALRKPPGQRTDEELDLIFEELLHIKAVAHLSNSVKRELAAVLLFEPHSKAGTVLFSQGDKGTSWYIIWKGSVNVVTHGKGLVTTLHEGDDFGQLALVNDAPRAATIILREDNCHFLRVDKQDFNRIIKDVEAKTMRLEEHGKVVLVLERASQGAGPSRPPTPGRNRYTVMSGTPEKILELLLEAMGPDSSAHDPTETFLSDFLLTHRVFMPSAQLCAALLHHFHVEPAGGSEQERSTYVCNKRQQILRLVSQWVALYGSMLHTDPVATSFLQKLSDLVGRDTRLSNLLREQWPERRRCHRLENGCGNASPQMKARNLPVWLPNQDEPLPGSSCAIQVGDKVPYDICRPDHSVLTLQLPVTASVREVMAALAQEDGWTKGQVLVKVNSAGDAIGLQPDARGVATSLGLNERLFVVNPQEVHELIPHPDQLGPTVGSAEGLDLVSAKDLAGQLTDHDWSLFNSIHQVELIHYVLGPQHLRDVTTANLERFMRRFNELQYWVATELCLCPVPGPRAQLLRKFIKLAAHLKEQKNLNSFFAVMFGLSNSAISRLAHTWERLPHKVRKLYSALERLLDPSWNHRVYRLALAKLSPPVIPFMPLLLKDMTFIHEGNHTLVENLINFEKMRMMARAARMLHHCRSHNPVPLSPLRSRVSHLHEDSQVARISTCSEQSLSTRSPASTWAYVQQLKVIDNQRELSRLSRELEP

Structure (SMILES) | activity change, negative = inhibition | Potency
O=C(O)c1cc(O)c2c(c1)[C@H]([C@H]1c3cc(C(=O)O)cc(O)c3C(=O)c3c(O[C@@H]4O[C@H](CO)[C@@H](O)[C@H](O)[C@H]4O)cccc31)c1cccc(O[C@@H]3O[C@H](CO)[C@@H](O)[C@H](O)[C@H]3O)c1C2=O | – | 100 µM (active)
COC(=O)N1CCC[C@@]2(CCN(Cc3nccs3)C2)C1 | 31.6% | –
Cc1cc(C(C#N)c2ccc(Cl)cc2)c(Cl)cc1NC(=O)c1cc(I)cc(I)c1O (configuration not stated) | – | 50.1 µM (active)
Nc1ncnc2c1nc(Br)n2[C@H]1O[C@H]2COP(=O)(O)O[C@H]2[C@@H]1O | – | 2.51 µM (active)
COc1ccc(-n2c(=O)c(-c3ccc(F)cc3)nc3cnc(N4CCNCC4)nc32)cc1 | 10.7% | –
CO[C@@H]1[C@@H](O[C@@H]2O[C@H](C)[C@@H](O[C@H]3C[C@@](C)(O)[C@@H](O)[C@H](C)O3)[C@H](N(C)C)[C@H]2O)[C@@H](CC=O)C[C@@H](C)[C@@H](O[C@@H]2CC[C@H](N(C)C)[C@@H](C)O2)/C=C/C=C/C[C@@H](C)OC(=O)C[C@H]1OC(C)=O | 52.5% | –
CC(C)(Sc1ccc(CCN(CCCCC2CCCCC2)C(=O)NC2CCCCC2)cc1)C(=O)O | – | 44.7 µM (active)
Cc1nc(NCc2cccc3c2OCO3)sc1-c1ccn(CC2CCCN(C)C2)n1 (configuration not stated) | 11.6% | –
CCOC(=O)[C@@H](C)N(C(=O)OC(C)(C)C)S(=O)(=O)N(Cc1ccccc1)[C@@H](C(=O)OC)C(C)C | -6.25% | –
O=C(O)c1cc(N=Nc2ccc(O)c(C(=O)O)c2)ccc1O | 5.06% | –
CCC1CN(CC(=O)NC(C)c2c(C)nn(C)c2C)Cc2cc(OC)ccc2O1 (configuration not stated) | 5.2% | –
Cc1ncc2c(c1CNC(=O)c1ccc3c(c1)OCO3)CCN(C(=O)c1cccc(-n3cccn3)c1)C2 | 6.43% | –
CC(C)c1ccc2c(c1)c(SC(C)(C)C)c(CC(C)(C)C(=O)O)n2Cc1ccc(Cl)cc1 | – | 28.2 µM (active)
COc1cc(-c2ccc(N=Nc3ccc4c(S(=O)(=O)O)cc(S(=O)(=O)O)c(N)c4c3O)c(OC)c2)ccc1N=Nc1ccc2c(S(=O)(=O)O)cc(S(=O)(=O)O)c(N)c2c1O | 12.3% [at 27.4 µM] | 31.6 µM (active)
Cc1cccc(CN2CCc3nnc(C(C)NC(=O)C4CCOCC4)n3CC2)c1 (configuration not stated) | 12% | –
O=C(Nc1cccc(F)c1)N1CC[C@@]2(CCCN(C(=O)c3ccco3)C2)C1 | 21% | –
O=C(Nc1nccs1)[C@@H]1CC=C[C@@H]2CCN(Cc3ccccc3)C(=O)[C@@H]21 | 7.38% | –
NC(Cc1ccc(O)c(O)c1)C(=O)O (configuration not stated) | – | 50.1 µM (active)
COc1ccc(C(=O)NCC2Cc3cc(C)cc(-c4cc(C(C)=O)ccc4F)c3O2)c(OC)c1OC (configuration not stated) | 11.9% | –
Cc1cc(NC(=O)Nc2ccc(N(C)C)cc2)c2cc(F)cc(F)c2n1 | -16.4% | –
Cc1cc(-c2ccc(N=Nc3ccc4c(S(=O)(=O)O)cc(S(=O)(=O)O)c(N)c4c3O)c(C)c2)ccc1N=Nc1ccc2c(S(=O)(=O)O)cc(S(=O)(=O)O)c(N)c2c1O | – | 20 µM (active) and 50.1 µM (active) and 31.6 µM (active)

Structure (SMILES) | activity change, negative = inhibition | Potency
O=C(Nc1ccc(Cl)cc1)Nc1ccc(Cl)c(Cl)c1 | -10.1% | –
CC1COC2=C1C(=O)C(=O)c1c2ccc2c1CCCC2(C)C (configuration not stated) | -18.5% | –
CCCCCCCCCCCCN1[C@@H](CC(=O)OC)c2cc(C(F)(F)F)ccc2S1(=O)=O | -0.938% | –
Oc1ccc(CCNCCCCCCNCCc2ccccc2)cc1O | 19% | –
O=C(/C=C/c1ccc(O)c(O)c1)OCCc1ccccc1 | – | inactive
O=C(c1cccc(F)c1)N1CCC[C@@]2(CCN(Cc3ccncc3)C2)C1 | 11.1% | –
CCOC(=O)/C=C/c1ccc2c(c1)S(=O)(=O)N(C1CCCC1)[C@H]2CC(=O)OCC | -27.3% | –
Cc1cccc(CNc2ccnc(-c3ccccc3Cl)n2)c1 | – | inactive
CN(CCOc1ccc(CC2SC(=O)NC2=O)cc1)c1ccccn1 (configuration not stated) | 16.9% | –
CSc1nc(C(=O)NCc2nc(-c3cccc(NC(=O)c4ccc(C)s4)c3)oc2C)cs1 | 5.03% | –
O=C(c1cccc(F)c1)N1CCC2(CCCN(c3ccncc3)C2)CC1 | 6.3% | –
Nc1ncnc2c1nc(Br)n2C1OC(CO)C(O)C1O (configuration not stated) | 8.26% | –
COc1ccccc1CNc1nc(-c2ccc(N(C)C)cc2)nc2ccccc12 | 12.9% | –
Cc1ccccc1C1(CC(=O)N2CC3(C)CC2CC(C)(C)C3)CC(=O)N(Cc2cccnc2)C1=O (configuration not stated) | -2.13% | –
O=C(Nc1ccc(S(=O)(=O)N2CCOCC2)cc1)c1cc(Cl)ccc1NS(=O)(=O)c1ccc(Cl)s1 | – | 112 µM (active)
COC(=O)C[C@H]1c2ccccc2S(=O)(=O)N1Cc1ccc(OC)cc1 | 8.68% | –
COc1ccccc1C1CN(CCNC(=O)c2cscn2)Cc2ccccc2O1 (configuration not stated) | -26.1% | –
N#C/C(=C\c1ccc(O)c(O)c1)C(=O)c1ccc(O)c(O)c1 | – | inactive
NC(C(=O)O)c1cc(O)c(Cl)c(O)c1 (configuration not stated) | – | 56.2 µM (active)
CCC1CN(CCNC(=O)c2cc(C(C)C)nn2C)Cc2cc(OC)ccc2O1 (configuration not stated) | – | inactive
